{"source": "PubChem BioAssay (Tox21)", "note": "Inconclusive results are not listed. Values without a mark were called inactive. Unless noted, the call rests on the fitted dose curve; in most records, active means well fitted cell-killing curve with a large enough effect in the repeat runs; inconclusive means weak or mixed curves; inactive means no such curve, though single readings can be large or run the other way. On the % scale 0 is the no-effect control and ±100 the full control effect."}
{"tested_on": "not listed separately", "assay": "qHTS assay to identify small molecule agonists of the peroxisome proliferator-activated receptor delta (PPARd) signaling pathway - cell viability counter screen (AID 743211); further: nearly all actives have a fitted effect of over 55% in size", "conditions": "PPARd-bla HEK293H viability, CellTiter-Glo luminescence, 17 h; series mostly up to 62.6 µM; activity change, negative = cytotoxicity: at the top concentration", "method_in_brief": "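Viability of GeneBLAzer PPARd UAS-bla HEK293H cells was assessed after 17 h compound incubation at 37C, using CellTiter-Glo reagent added after the reporter read and luminescence recorded 30 min later.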"}
{"smiles": "CC(=O)CCc1ccc(O)cc1", "activity change, negative = cytotoxicity": "-0.843%"}
{"smiles": "OC[C@H]1O[C@@H]2O[C@H]3[C@H](O)[C@@H](O)[C@@H](O[C@H]4[C@H](O)[C@@H](O)[C@@H](O[C@H]5[C@H](O)[C@@H](O)[C@@H](O[C@H]6[C@H](O)[C@@H](O)[C@@H](O[C@H]7[C@H](O)[C@@H](O)[C@@H](O[C@H]8[C@H](O)[C@@H](O)[C@@H](O[C@H]9[C@H](O)[C@@H](O)[C@@H](O[C@H]1[C@H](O)[C@H]2O)O[C@@H]9CO)O[C@@H]8CO)O[C@@H]7CO)O[C@@H]6CO)O[C@@H]5CO)O[C@@H]4CO)O[C@@H]3CO", "activity change, negative = cytotoxicity": "-0.0983% [at 29.1 µM]"}
{"smiles": "CC(C)COC(=O)C(C)C", "activity change, negative = cytotoxicity": "14.7%"}
{"smiles": "Cc1nccn1CC1CCc2c(c3ccccc3n2C)C1=O", "note": "(stereo unspecified)", "activity change, negative = cytotoxicity": "-5.25%"}
{"smiles": "O=C(O)c1cccc(C(=O)O)n1", "activity change, negative = cytotoxicity": "0.409%"}
{"smiles": "C=CCOCC(O)CS(=O)(=O)O", "note": "(stereo unspecified)", "activity change, negative = cytotoxicity": "4.88% [at 81.1 µM]"}
{"smiles": "CCCOc1ccccc1-c1nc2n[nH]nc2c(=O)[nH]1", "activity change, negative = cytotoxicity": "-1.55%"}
{"smiles": "O=C(O)C(O)[C@H](O)[C@@H](O)[C@H](O)[C@H](O)CO", "note": "(stereo partly specified)", "activity change, negative = cytotoxicity": "4.17% [at 81.1 µM]"}
{"smiles": "O=C1OC(=O)c2cc([N+](=O)[O-])ccc21", "activity change, negative = cytotoxicity": "-1.96%"}
{"smiles": "C=C(C)C(=O)NCCCN(C)C", "activity change, negative = cytotoxicity": "8.72%"}
{"smiles": "FC(F)(F)C(F)(F)C(F)(F)C(F)(F)C(F)(F)C(F)(F)C(F)(F)C(F)(F)C(F)(F)C(F)(F)F", "activity change, negative = cytotoxicity": "5.8% [at 5.95 µM]"}
{"smiles": "CC/C=C\\CCCCO", "activity change, negative = cytotoxicity": "26.6%"}
{"smiles": "C#CC(O)C(CC)CCCC", "note": "(stereo unspecified)", "activity change, negative = cytotoxicity": "12%"}
{"smiles": "CCN1CCCC1CNC(=O)c1cc(S(N)(=O)=O)ccc1OC", "note": "(stereo unspecified)", "activity change, negative = cytotoxicity": "-10.7%"}
{"smiles": "C=C(C)[C@H]1CC=C(C)CC1", "activity change, negative = cytotoxicity": "3.74%"}
{"smiles": "C=CCSCC1Nc2cc(Cl)c(S(N)(=O)=O)cc2S(=O)(=O)N1", "note": "(stereo unspecified)", "activity change, negative = cytotoxicity": "2.1%"}
{"smiles": "Cc1ccc(Nc2ccc(O)c3c2C(=O)c2ccccc2C3=O)cc1", "activity change, negative = cytotoxicity": "0.129%"}
{"smiles": "COC(=O)[C@H]1[C@H]2C[C@@H]3c4[nH]c5cc(OC)ccc5c4CCN3C[C@H]2C[C@@H](OC(=O)COc2ccc(OC)cc2)[C@@H]1OC", "activity change, negative = cytotoxicity": "-23.1%"}
{"smiles": "CCCc1ccccc1O", "activity change, negative = cytotoxicity": "0.468%"}
{"smiles": "CNc1ncnc2nc[nH]c12", "activity change, negative = cytotoxicity": "-13.4% [at 81.1 µM]"}
{"smiles": "CC(O)CN(CCCN(C)C)CCCN(C)C", "note": "(stereo unspecified)", "activity change, negative = cytotoxicity": "1.42%"}
{"smiles": "COc1ccc2cc(C=O)ccc2c1", "activity change, negative = cytotoxicity": "3.28%"}
{"smiles": "CN(C)N=Nc1ccccc1", "activity change, negative = cytotoxicity": "0.194%"}
{"molecular_target": "Peroxisome proliferator-activated receptor delta (Homo sapiens) (UniProt Q03181)", "sequence (Q03181 whole entry, looked up)": "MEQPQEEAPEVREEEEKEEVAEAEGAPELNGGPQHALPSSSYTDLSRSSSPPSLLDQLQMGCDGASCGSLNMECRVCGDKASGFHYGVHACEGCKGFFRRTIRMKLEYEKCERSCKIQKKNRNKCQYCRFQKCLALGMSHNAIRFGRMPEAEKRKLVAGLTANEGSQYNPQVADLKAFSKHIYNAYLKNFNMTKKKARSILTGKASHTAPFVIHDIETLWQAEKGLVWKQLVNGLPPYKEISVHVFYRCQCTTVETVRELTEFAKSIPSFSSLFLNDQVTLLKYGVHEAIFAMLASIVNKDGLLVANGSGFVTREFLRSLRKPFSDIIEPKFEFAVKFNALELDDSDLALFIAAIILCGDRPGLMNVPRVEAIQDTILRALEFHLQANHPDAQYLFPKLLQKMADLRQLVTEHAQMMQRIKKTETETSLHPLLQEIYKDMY", "assay": "qHTS assay to identify small molecule agonists of the peroxisome proliferator-activated receptor delta (PPARd) signaling pathway (AID 743212; calls by dose curve)", "conditions": "HEK293H PPARd-UAS-bla, beta-lactamase FRET ratio, 17 h; series mostly up to 62.6 µM; activation: at the top concentration", "method_in_brief": "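Beta-lactamase reporter read by fluorescence (LiveBLAzer B/G FRET, 2 h, room temperature). Test agents, in DMSO, incubated at 37 C with PPARd-bla HEK293H cells.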"}
{"smiles": "OCCN1C[C@H](O)[C@@H](O)[C@H](O)[C@H]1CO", "activation": "-1.55%"}
{"smiles": "COc1cccc(OC)c1", "activation": "-2.09%"}
{"smiles": "CCOC(=O)Cn1c(=O)sc2cccc(Cl)c21", "activation": "-0.0979%"}
{"smiles": "NS(=O)(=O)c1cc(C2(O)NC(=O)c3ccccc32)ccc1Cl", "note": "(stereo unspecified)", "activation": "2.08%"}
{"smiles": "N#CC1(O)CCCCC1", "activation": "4.12% [at 81.1 µM]"}
{"smiles": "O=C1CC2(CCCC2)CC(=O)N1", "activation": "0.998%"}
{"smiles": "O=C(O)CCNC(=O)c1ccc(N=Nc2ccc(O)c(C(=O)O)c2)cc1", "activation": "-2.16%"}
{"smiles": "N#CCc1ccccc1[N+](=O)[O-]", "activation": "0.679%"}
{"smiles": "NC(=O)c1c(Cl)cccc1Cl", "activation": "12.1%"}
{"smiles": "CN1[C@@H]2CC[C@H]1CC(NC(=O)n1c(=O)[nH]c3ccccc31)C2", "note": "(stereo partly specified)", "activation": "1.3%"}
{"smiles": "CC1(C)OC(=O)Nc2ccc(Br)cc21", "activation": "2.1%"}
{"smiles": "C(=C(c1ccccc1)c1ccccc1)c1ccccc1", "activation": "1.52%"}
{"smiles": "CC(C)CCOC(=O)CC(C)C", "activation": "3.28%"}
{"smiles": "COc1ccc(COC=O)cc1", "activation": "1.62%"}
{"smiles": "O=C1C(CCS(=O)c2ccccc2)C(=O)N(c2ccccc2)N1c1ccccc1", "note": "(stereo unspecified)", "activation": "0.694%"}
{"tested_on": "not listed separately", "assay": "qHTS assay to identify small molecule antagonists of the peroxisome proliferator-activated receptor delta (PPARd) signaling pathway - cell viability counter screen (AID 743213); further: nearly all actives have a fitted effect of over 50% in size", "conditions": "PPARd-bla HEK293H viability, CellTiter-Glo luminescence, 17 h; series mostly up to 62 µM; viability change, negative = cytotoxic: at the top concentration", "method_in_brief": "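Viability counter-screen, qHTS format: PPARd-bla HEK293H, L165041 300 nM final, 17 h compound exposure at 37 C, CellTiter-Glo luminescence after 30 min RT.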"}
{"smiles": "OCCN1C[C@H](O)[C@@H](O)[C@H](O)[C@H]1CO", "viability change, negative = cytotoxic": "6.78%"}
{"smiles": "COc1cccc(OC)c1", "viability change, negative = cytotoxic": "13.1%"}
{"smiles": "CCOC(=O)Cn1c(=O)sc2cccc(Cl)c21", "viability change, negative = cytotoxic": "-1.5%"}
{"smiles": "NS(=O)(=O)c1cc(C2(O)NC(=O)c3ccccc32)ccc1Cl", "note": "(stereo unspecified)", "viability change, negative = cytotoxic": "12.9%"}
{"smiles": "N#CC1(O)CCCCC1", "viability change, negative = cytotoxic": "-0.826% [at 80.4 µM]"}
{"smiles": "C=C(C)C(=O)NCCCN(C)C", "viability change, negative = cytotoxic": "3.6%"}
{"smiles": "O=C1CC2(CCCC2)CC(=O)N1", "viability change, negative = cytotoxic": "4.86%"}
{"smiles": "O=C(O)CCNC(=O)c1ccc(N=Nc2ccc(O)c(C(=O)O)c2)cc1", "viability change, negative = cytotoxic": "-3.62%"}
{"smiles": "N#CCc1ccccc1[N+](=O)[O-]", "viability change, negative = cytotoxic": "0.131%"}
{"smiles": "NC(=O)c1c(Cl)cccc1Cl", "viability change, negative = cytotoxic": "-3.67%"}
{"smiles": "CN1[C@@H]2CC[C@H]1CC(NC(=O)n1c(=O)[nH]c3ccccc31)C2", "note": "(stereo partly specified)", "viability change, negative = cytotoxic": "3.12%"}
{"smiles": "CC1(C)OC(=O)Nc2ccc(Br)cc21", "viability change, negative = cytotoxic": "6.32%"}
{"smiles": "C(=C(c1ccccc1)c1ccccc1)c1ccccc1", "viability change, negative = cytotoxic": "19.1%"}
{"smiles": "CCCc1ccccc1O", "viability change, negative = cytotoxic": "0.111%"}
{"smiles": "CC(C)CCOC(=O)CC(C)C", "viability change, negative = cytotoxic": "2.41%"}
{"smiles": "COc1ccc(COC=O)cc1", "viability change, negative = cytotoxic": "-17.2%"}
{"smiles": "O=C1C(CCS(=O)c2ccccc2)C(=O)N(c2ccccc2)N1c1ccccc1", "note": "(stereo unspecified)", "viability change, negative = cytotoxic": "3.76%"}
{"molecular_target": "Peroxisome proliferator-activated receptor delta (Homo sapiens) (UniProt Q03181)", "assay": "qHTS assay to identify small molecule antagonists of the peroxisome proliferator-activated receptor delta (PPARd) signaling pathway (AID 743215; active means well fitted inhibition curve with a large enough effect in the signal ratio in the repeat runs, not every such curve was filed as active; the % refers to the signal ratio;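 further: cells stimulated with agonist L165041 at 300 nM final during compound exposure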)", "conditions": "HEK293H PPARd-UAS-bla, beta-lactamase FRET ratio, antagonist, 17 h; series mostly up to 62 µM; ratio activity, negative = inhibition: at the top concentration", "method_in_brief": "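Screen format: qHTS, antagonist mode. HEK293H PPARd-bla cells received compound and 300 nM L165041 (final), 17 h, 37 C. Beta-lactamase detected via FRET substrate fluorescence, 2 h, room temperature.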"}
{"smiles": "CC(=O)CCc1ccc(O)cc1", "ratio activity, negative = inhibition": "18.8%"}
{"smiles": "CC(C)COC(=O)C(C)C", "ratio activity, negative = inhibition": "-3.25%"}
{"smiles": "O=C(O)c1cccc(C(=O)O)n1", "ratio activity, negative = inhibition": "13.2%"}
{"smiles": "C=CCOCC(O)CS(=O)(=O)O", "note": "(stereo unspecified)", "ratio activity, negative = inhibition": "1.01% [at 80.4 µM]"}
{"smiles": "OCCN1C[C@H](O)[C@@H](O)[C@H](O)[C@H]1CO", "ratio activity, negative = inhibition": "11.7%"}
{"smiles": "COc1cccc(OC)c1", "ratio activity, negative = inhibition": "2.18%"}
{"smiles": "CCCOc1ccccc1-c1nc2n[nH]nc2c(=O)[nH]1", "ratio activity, negative = inhibition": "-6.42%"}
{"smiles": "CCOC(=O)Cn1c(=O)sc2cccc(Cl)c21", "ratio activity, negative = inhibition": "6.11%"}
{"smiles": "NS(=O)(=O)c1cc(C2(O)NC(=O)c3ccccc32)ccc1Cl", "note": "(stereo unspecified)", "ratio activity, negative = inhibition": "-0.745%"}
{"smiles": "N#CC1(O)CCCCC1", "ratio activity, negative = inhibition": "-0.895% [at 80.4 µM]"}
{"smiles": "O=C1OC(=O)c2cc([N+](=O)[O-])ccc21", "ratio activity, negative = inhibition": "1.12%"}
{"smiles": "O=C1CC2(CCCC2)CC(=O)N1", "ratio activity, negative = inhibition": "-0.451%"}
{"smiles": "O=C(O)CCNC(=O)c1ccc(N=Nc2ccc(O)c(C(=O)O)c2)cc1", "ratio activity, negative = inhibition": "-0.508%"}
{"smiles": "N#CCc1ccccc1[N+](=O)[O-]", "ratio activity, negative = inhibition": "-2.48%"}
{"smiles": "NC(=O)c1c(Cl)cccc1Cl", "ratio activity, negative = inhibition": "-4.63%"}
{"smiles": "CN1[C@@H]2CC[C@H]1CC(NC(=O)n1c(=O)[nH]c3ccccc31)C2", "note": "(stereo partly specified)", "ratio activity, negative = inhibition": "3.02%"}
{"smiles": "C=CCSCC1Nc2cc(Cl)c(S(N)(=O)=O)cc2S(=O)(=O)N1", "note": "(stereo unspecified)", "ratio activity, negative = inhibition": "-2.71%"}
{"smiles": "CC1(C)OC(=O)Nc2ccc(Br)cc21", "ratio activity, negative = inhibition": "1.18%"}
{"smiles": "Cc1ccc(Nc2ccc(O)c3c2C(=O)c2ccccc2C3=O)cc1", "ratio activity, negative = inhibition": "-8.77%"}
{"smiles": "C(=C(c1ccccc1)c1ccccc1)c1ccccc1", "ratio activity, negative = inhibition": "1.56%"}
{"smiles": "CC(C)CCOC(=O)CC(C)C", "ratio activity, negative = inhibition": "18.8%"}
{"smiles": "CNc1ncnc2nc[nH]c12", "ratio activity, negative = inhibition": "-8.37% [at 80.4 µM]"}
{"smiles": "COc1ccc2cc(C=O)ccc2c1", "ratio activity, negative = inhibition": "4.69%"}
{"smiles": "CN(C)N=Nc1ccccc1", "ratio activity, negative = inhibition": "-1.43%"}
{"smiles": "COc1ccc(COC=O)cc1", "ratio activity, negative = inhibition": "1.16%"}
{"smiles": "O=C1C(CCS(=O)c2ccccc2)C(=O)N(c2ccccc2)N1c1ccccc1", "note": "(stereo unspecified)", "ratio activity, negative = inhibition": "-2.37%"}
